Test results reported in ChEMBL document CHEMBL3988442, “University of Dundee, Small-Polar-MMV Screening Library” (2021).
Out of some 85,000 compounds screened, about 440 (0.52%) showed an effect of 50% or more. What follows is part of a selection rich in strong results, with near analogues and random picks from the rest.

Assay: In vitro enzyme assay to detect hydrolysis of chlorophenol red-beta-D-[…] directly proportional to the number of Toxoplasma stably expressing beta-galactosidase
Assay type: functional, organism-based, Toxoplasma gondii
Design: scale not given: in the data most compounds retested in dose-response had high values

| Structure (SMILES) | Percent Effect (50 µM) [%] | Percent Effect (10 µM) [%] |
| --- | --- | --- |
| CSCc1ccc(C(=O)N2CC(CC(N)=O)C2)cc1 | -6.52 | – |
| NC(=O)C(NC(=O)C1CC=CC1)c1ccc(F)cc1 (stereo unspecified) | -2.351 | – |
| CC(=O)c1cccc(OCC(=O)Nc2cc(C)on2)c1 | 98.67 | – |
| COCc1cccc(C(=O)Nc2ccncc2)c1 | -8.978 | – |
| CCN(CC)CCCNCC1CCOC(C)(C)C1 (stereo unspecified) | – | 1.68 |
| C(Cc1noc(C2CNC2)n1)OCC1CC1 | 84.88 | – |
| c1cc(-c2cnccn2)cc(-c2ccn(CCN3CCCC3)n2)c1 | – | 1.269 |
| CC(=O)NCCNC(=O)c1cc(Cl)c(Cl)n1C | -20.76 | – |
| CC(C)NC(=O)c1ccc(N2CCCCC2=O)cc1 | 19.08 | – |
| COc1ccc(CN2CCCNCC2)cc1 | 13.71 | – |
| Cc1cc(NC(=O)c2ccc(S(C)(=O)=O)cc2)no1 | 1.537 | – |
| Cc1noc(C(C)Nc2ccc3c(c2)CCC(=O)N3)n1 (stereo unspecified) | -14.26 | – |
| CN(C1CCCCC1)S(=O)(=O)N1CCNCC1 | 5.411 | – |
| COCCNc1nnc(-c2ccc(C)nc2)s1 | – | 91.21 |
| COCCNC(=O)c1cc2cc(C)ccc2n1C | 2.035 | – |
| COc1cccc(NC(=O)CN2CCCNCC2)c1 | -7.679 | – |
| O=C(Cn1cc(Br)ccc1=O)NCC1CCOC1 (stereo unspecified) | -15.74 | – |
| CCSc1ccc(C(=O)NCCc2nnc[nH]2)cn1 | 5.402 | – |
| Cc1nn(C)c2c(NCCCn3cccn3)nc(C(C)C)nc12 | – | 10.17 |
| CNC1CCN(c2cc(OC)cc(OC)c2)C1 (stereo unspecified) | -16.53 | – |
| CN(C)c1nc(CN)cs1 | -3.708 | – |

| Structure (SMILES) | Percent Effect (50 µM) [%] | Percent Effect (10 µM) [%] |
| --- | --- | --- |
| Cc1cc(C)n(C2=NC(NCCC(C)C)c3c(sc4c3CCCC4)N2)n1 (stereo unspecified) | – | -32.33 |
| CC1c2ccsc2CCN1CCC(=O)NC(N)=O (stereo unspecified) | -3.706 | – |
| CC(NC(=O)NCCN1CCCCCC1=O)c1nncn1C (stereo unspecified) | – | 3.231 |
| Cc1cc(NC(=O)NCCN2CCC(C)CC2)n(C)n1 | -15.44 | – |
| Cn1nnc2c(N3CCCCC3)ncnc21 | -0.3233 | – |
| COCC(C)(CCO)NCc1cccc(F)c1 (stereo unspecified) | 2.377 | – |
| COc1ccc(-c2cncc(N)c2)cc1CO | 96.02 | – |
| COC(=O)CNc1ccc2ccn(C)c(=O)c2c1 | -16.28 | – |
| CN(Cc1noc(C2CC2)n1)C1CCN(Cc2ccccc2C#N)C1 (stereo unspecified) | – | 2.644 |
| CCn1ccnc1C(C)N (stereo unspecified) | 1.366 | – |
| CN(Cc1ccco1)C(=O)Nc1ccc(N(C)C)nc1 | 24.04 | – |
| Cn1cc(C(N)=O)c(NCc2ccc(F)c(C#N)c2)n1 | -8.67 | – |
| N#CC1(NC(=O)C(O)Cc2ccccc2Cl)CCC1 (stereo unspecified) | -6.44 | – |
| Cc1ccc(CNC(=O)C2CCCCC(=O)N2)o1 (stereo unspecified) | 50.04 | – |
| COc1c(C)cnc(CNC(=O)NC2CC2)c1C | 8.679 | – |
| CCn1ccnc1C1CCN(CC(=O)N(C)C)CC1 | 16.85 | – |
| CC(C)c1nsc(NCC2=COCCO2)n1 | -1.035 | – |
| COc1ccc(CSc2nnc(N)[nH]2)c(Cl)c1 | 2.455 | – |
| Cc1cc2c(cc1S(=O)(=O)N1CCCC(N)C1)OCO2 (stereo unspecified) | 6.23 | – |
| CC(C)(C)OC(=O)CNC1CCOCC1 | -4.673 | – |
| CCc1ccc(C(=O)N2CCN(CCS(C)(=O)=O)CC2)o1 | – | -13.13 |

| Structure (SMILES) | Percent Effect (50 µM) [%] | Percent Effect (10 µM) [%] |
| --- | --- | --- |
| CCCN(C)C(CO)c1ccc(OC)cc1 (stereo unspecified) | -2.385 | – |
| COc1c(C(=O)NCc2cccnc2)nnn1Cc1ccc(C)cc1 | – | 3.825 |
| Cc1nc(-c2ccc(F)cc2)cc(C2CCNCC2)n1 | – | 1.268 |
| CCCOc1cccc(NCC(=O)N2CCNC2=O)c1 | 1.752 | – |
| COCc1ccccc1C(=O)N1CCCC(O)C1 (stereo unspecified) | 58.79 | – |
| CNCC1CCN(C(=O)Nc2ccccc2)CC1 | -5.234 | – |
| CNc1ncc2c(n1)CN(C1CCCC1)C2=O | – | 52.32 |
| CCc1cc(=O)[nH]c(-c2ccc(NCCc3ccc(O)cc3)nc2)n1 | – | 56.82 |
| CCOc1ccccc1C(=O)N1CCC(N)CC1 | 9.165 | – |
| NCc1ccc(C(=O)N2CCN(C3CC3)C(=O)C2)cc1 | 8.158 | – |
| COCCN(CCC#N)S(=O)(=O)c1ncn(C)c1Cl | 2.241 | – |
| COc1c(CNCCS(C)(=O)=O)c(C)nn1C | 3.832 | – |
| CC1c2ncc(COc3cccnc3)n2CCN1C(=O)Cc1ccco1.O=C(O)C(F)(F)F (stereo unspecified) | – | -0.5977 |
| CC(Cc1ccco1)NS(=O)(=O)N1CCOCC1 (stereo unspecified) | 99.87 | – |
| Cc1[nH]c2ccccc2c1-c1ccnc(NCCN2CCCCC2)n1 | – | 28.85 |
| CN(Cc1ccccc1)C1(C(=O)O)Cc2ccccc2C1 | – | -0.5507 |
| CCN1C[C@H](NC(=O)c2ccc(Cl)s2)[C@@H](OC)C1 | 2.981 | – |
| O=C1NC(c2cc[nH]n2)Nc2ncccc21 (stereo unspecified) | -9.997 | – |
| O=C1CNC2(CCCCC2)C(=O)N1 | -1.267 | – |
| c1csc(N2CCN(c3ncnc4sccc34)CC2)n1 | – | 15.87 |
| CC(C)C(=O)N1CCN(CCc2ccccn2)CC1 | -1.569 | – |

| Structure (SMILES) | Percent Effect (50 µM) [%] | Percent Effect (10 µM) [%] |
| --- | --- | --- |
| Cc1cc(Br)oc1C(=O)NCCOC(N)=O | -2.351 | – |
| O=C(NCc1nc(C2CC2)no1)Nc1nncs1 | 96.18 | – |
| Cc1cc(C(=O)N(C)Cc2cccs2)nc(N2CCCC2)n1 | – | 6.801 |
| CC(CO)N(C)C(=O)c1cccc2cc[nH]c12 (stereo unspecified) | 3.789 | – |
| C=C(C)CNc1nc2nonc2nc1NCCOC | 14.38 | – |
| CC(C)CC(NC(=O)c1ccc(Cl)cc1)C(N)=O (stereo unspecified) | 23.98 | – |
| CCNC(=O)C1CN(C(=O)C(O)c2ccc(Br)cc2)C1 (stereo unspecified) | -1.346 | – |
| COCC1CN(C(=O)Cc2cccs2)Cc2nnn(C)c21 (stereo unspecified) | – | 4.219 |
| C[C@@H]1CNC[C@H]1C(N)=O | -3.858 | – |
| O=C(CCn1cccn1)Nc1cncc(Br)c1O | -6.766 | – |
| Cc1ccc(NC(=O)CCCNC(=O)C2CC2)cc1 | 98.6 | – |
| N[C@@H]1CCCc2c(F)cc(F)cc21 | 13.09 | – |
| CC(C)NC(=O)C1CN(C(=O)NCc2ccccc2)CC12CCOCC2 (stereo unspecified) | – | -9.471 |
| CNCC(=O)Nc1ccc(C)cc1C(=O)N(C)C | -7.454 | – |
| O=C(NCCNc1ncccn1)C1CC(=O)N(Cc2ccccn2)C1 (stereo unspecified) | – | 66.32 |
| CCc1nnc(Nc2cc(C)nc(C3CCN(c4ccncn4)C3)n2)s1 (stereo unspecified) | – | 84.37 |
| COC(=O)c1ccc(NS(=O)(=O)c2cnc(NC(C)=O)s2)cc1 | – | 53.94 |
| CNC(C)(C)c1ccc2c(c1)OCO2 | -13.39 | – |
